# Screening results as filed in PubChem BioAssay.
# KB-V1 cytotox: KB-V1 MDR subline cytotoxicity | Potency, µM (top dose mostly 46.1 µM), most hits filed as cytotoxic | AID 1347076 | 3.4% of 400,000 active | KB-V1 MDR cells viability, CellTiter-Glo, 72 h; note: nearly all actives have a fitted effect of over 60% in size
#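 Cytotoxicity via CellTiter-Glo luminescence after 72 h compound exposure at 37 degrees C. Cells: drug-selected KB-V1 line, DMEM phenol-red free plus 10% FBS. Compounds tested at multiple concentrations; normalized data fitted to concentration-effect curves.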
# HT1080 IDH1KD tx: toxicity to HT-1080 IDH1 knockdown cells (counter line). HT-1080 IDH1 knockdown viability, ATP luminescence, 48 h. Potency, µM (highest dose often 46.1 µM), for the others: at the top dose activity, negative = toxicity, actives largely listed as cytotoxic. 2% of 360,000 active. AID 686971;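 note: 0% = DMSO wells and -100% = cell-free medium wells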
#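 Using the IDH1-knockdown HT-1080 line run in the same batch and compound series as the NT line, viability after 48 h at 37 °C was determined by CellTiter-Glo luminescence and expressed as % activity.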
# KB-3-1 cytotox: kills parental KB-3-1 adenocarcinoma cells | KB-3-1 viability, CellTiter-Glo ATP luminescence, 72 h | Potency, µM (top dose mostly 46.1 µM), usual class: cytotoxic | 1.4% of 400,000 active | AID 1347075; note: nearly all actives have a fitted effect of over 60% in size
#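 Using CellTiter-Glo luminescence, growth of non-resistant KB-3-1 adenocarcinoma cells is assessed 72 h after pin-tool compound addition at 37 °C. Normalized responses across the concentration series yield fitted curves.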
# DT40 TDP1 CPT: DT40-hTDP1 cell growth loss with CPT; chicken DT40 Tdp1-/-;hTDP1 cells + 20 nM CPT, ATP luminescence, 48 h; 12% of 420,000 active; AID 686979; Potency, µM (titrated, usually from 46.2 µM), for inactives: at the top dose activity change, negative = growth inhibition, actives largely listed as inhibitors; note: nearly all actives have a fitted effect of over 55% in size
#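 Cell growth measured by CellTiter-Glo luminescence after a minimum 48 h, 37 C compound exposure with 20 nM CPT in Tdp1-knockout DT40 cells stably expressing hTDP1, seeded 400/well; qHTS titration format.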
# HT1080-NT tox: kills 2HG-producing HT-1080-NT fibrosarcoma cells. HT-1080-NT fibrosarcoma viability, CellTiter-Glo ATP luminescence, 48 h. Potency, µM (doses to about 46.1 µM), for inactives: top-dose activity, negative = less viability, hits mostly cytotoxic. 1.6% of 360,000 active. AID 686970;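 note: NT is the 2HG producing partner of a matched IDH1 knockdown line; 0% = DMSO-treated cells and -100% = media-only wells without cells; nearly all actives have a fitted effect of over 55% in size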
#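 A 48-hour cytotoxicity screen used HT-1080-NT cells plated 2 hours before compound delivery. ATP-based CellTiter-Glo luminescence measured viability, normalized to DMSO and no-cell controls.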
# DT40 TDP1 no CPT: qHTS for Inhibitors of human tyrosyl-DNA phosphodiesterase 1 (TDP1): qHTS in cells in absence of CPT | 15% of 420,000 active | DT40 Tdp1-/- hTDP1 cells, no CPT, ATP luminescence, 48 h | Potency, µM (highest dose often 46.2 µM), inactives show at the highest dose activity change, negative = growth inhibition, hits mostly inhibitors | AID 686978, 2013; note: nearly all actives have a fitted effect of over 55% in size
#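 DT40 Tdp1-/-;hTDP1 cells, no CPT (DMSO vehicle only), 400 cells/well; compounds pin-transferred; ≥48 hr, 37 °C; CellTiter-Glo 30 min RT dark, luminescence read.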
# * hit, by the source's call; i = inactive; ? = inconclusive; nt = no result given. Hits are enriched below; roughly 19% of the tested compounds scored in any of these assays. Calls come from the whole dose curve; as a rule, active = well fitted curve in the direction sought with a large enough effect; inconclusive = small, poorly fitted or top-dose-only effect, or another doubt; inactive = no such curve, though single readings can be large; an effect the other way counts as inactive or inconclusive. Unless noted, % is set by controls: 0 for no effect and ±100 for the full control effect; potency is the fitted concentration of half-maximal effect.
SMILES,KB-V1 cytotox,HT1080 IDH1KD tx,KB-3-1 cytotox,DT40 TDP1 CPT,HT1080-NT tox,DT40 TDP1 no CPT
CCN(c1cc(C)cc(C)c1)S(=O)(=O)c1nnc(NC(=O)C2CCCCC2)s1,nt,nt,nt,21µM*,nt,12µM*
COc1ccccc1CNC(=O)[C@H](CCSC)NC(=O)[C@@H]1Cc2ccccc2CN1,i,0%,?,-15%,0%,-21%
O=[N+]([O-])c1ccc(/C=C/c2ccnc3ccccc23)cc1,i,nt,?,11µM*,nt,16µM*
Cc1cc(C)cc(OCC(=O)Nc2cccc(-c3nnc(-c4ccco4)o3)c2)c1,15µM*,10%,i,?,-2%,?
CCOc1ccc(C(=O)Nc2ccccc2N2CCOCC2)cc1,i,8%,i,-27%,4%,?
CC1(C)CC(=O)C2=C(C1)OC1=C(C(=O)CC(C)(C)C1)C2c1ccccc1Cl,i,0%,i,?,8%,?
C=CCn1c(=O)c(C(=O)NCCc2ccccc2)c(O)c2ccccc21,21µM*,-1%,i,21µM*,-21%,?
COc1ccc(O)c(CN2CCC3(CCC(CNC(=O)c4ccccc4)O3)CC2)c1 (stereo not drawn),nt,nt,nt,3%,nt,?
CCOC(=O)C1=CCN(S(=O)(=O)c2ccccc2Br)C1c1ccc(Cl)c(Cl)c1 (stereo not drawn),?,?,?,?,?,18µM*
CC(=O)c1c(C)nn(CC(O)COc2ccc3ccccc3c2)c1C (stereo not drawn),7.3µM*,-11%,i,?,0%,26µM*
O=C(O)CCn1cc(/C=C\C(=O)c2ccc(Cl)cc2)c(-c2cccc(Br)c2)n1,i,?,i,?,-18%,18µM*
c1ccc(Cn2c(NCc3ccncc3)nc3ccccc32)cc1,?,-4%,i,-18%,-2%,-18%
Cc1ccc(NP(=O)(Nc2ccc(C)cc2)Nc2ccc(C)cc2)cc1,?,-2%,21µM*,-4%,-14%,?
COc1ccccc1Nc1nc(NCc2ccco2)c2ccccc2n1,?,23µM*,i,?,21µM*,21µM*
O=C(NCC1CC1)c1ccc2c(c1)S(=O)(=O)c1cc(Cl)ccc1C2=O,i,0%,i,?,1%,?
CC(=O)c1cccc(Nc2ncnc3ccc(Br)cc23)c1,i,-18%,i,16µM*,-5%,21µM*
CCCCn1c(=N)n(CC(O)COc2ccccc2)c2ccccc21 (stereo not drawn),21µM*,?,?,12µM*,?,12µM*
O=C(O[C@H]1[C@H](Cc2ccccc2)NS(=O)(=O)[C@H]2C[C@@H]3C=C[C@]12O3)c1ccccc1Br,i,nt,i,?,nt,?
CC(C)Oc1cccc(C(=O)C2CCCN(S(C)(=O)=O)C2)c1 (stereo not drawn),?,-1%,i,-5%,-1%,-20%
CC(C)(C)NC(=O)C(c1ccc(O)cc1)N(Cc1ccc2c(c1)OCO2)C(=O)CCl (stereo not drawn),i,13%,i,?,7%,?
CCOc1ccc(N2CC(C(=O)Nc3cccc(S(=O)(=O)N4CCOCC4)c3)CC2=O)cc1 (stereo not drawn),i,-2%,i,1%,5%,?
Cn1cncc1C#Cc1c(C=O)n(C)c2ccccc12,i,-24%,?,?,?,-13%
N#Cc1c(NC(=O)C2CC(c3ccccc3O)=NO2)sc2c1CCC2 (stereo not drawn),21µM*,-7%,i,-2%,0%,?
COCCNc1ncnc2c1cnn2Cc1ccc(Cl)cc1,?,-28%,?,?,-16%,?
